This is an account of results in PubChem BioAssay (NCI).

Among the test systems are T-47D breast; BT-549 breast; MDA-MB-435 melanoma; SW-620 colon; MCF7 breast; HCT-116 colon; HCC-2998 colon; KM12 colon; MDA-MB-468 breast.
Holding throughout (assay): NCI-60 one-dose screen, 48 h (100 = growth as untreated, 0 = no growth, -100 = all killed)
What all share (conditions): 10 µM unless noted

The panel holds about 83,000 compounds, 20% with a hit somewhere; the sample as a whole holds those more often.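 Single-concentration screen, 48 h exposure, 96-well plates. Endpoint: percent growth. Below 10 = active.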 Unmarked numbers belong to inactive results. The source made the active and inactive calls.

For the molecule `COc1ccc(/C=C/C(=O)c2ccc(S(=O)(=O)NCCNc3nc(N(C)C)nc(N4CCOCC4)n3)cc2)cc1`, the growth was 83.5% with T-47D breast; 105% in the assay on BT-549 breast; 81.8% with MDA-MB-435 melanoma; 68.7% in the assay on SW-620 colon; 11.8% in the assay on MCF7 breast; -9.23% (active) with HCT-116 colon. For the same molecule, the growth in the assay on HCC-2998 colon is 116%; in the assay with KM12 colon it was 64.8%; in the assay on MDA-MB-468 breast, 76.3%.

Regarding `COC(=O)CSC1=C(C)C(=O)C(OC)=C(OC)C1=O`, the growth in the assay with T-47D breast was 36.2%; in the assay with BT-549 breast it was 79%; with MDA-MB-435 melanoma, 89.2%; in the assay on SW-620 colon, 84.5%; with MCF7 breast it was 86.6%; in the assay on HCT-116 colon it was 29.6%. Besides, the results for the growth in the assay on HCC-2998 colon, in the assay on KM12 colon and in the assay on MDA-MB-468 breast were 120%, 93.5% and 52%, respectively.

In the case of `COc1ccc(-c2cc(-c3ccccc3)c(C#N)c(=O)[nH]2)cc1S(N)(=O)=O`, the growth with T-47D breast was 102%; with BT-549 breast it was 89.5%; in the assay on MDA-MB-435 melanoma, 102%; in the assay with SW-620 colon, 102%; with MCF7 breast, 103%; in the assay on HCT-116 colon, 103%. Besides, the growth in the assay on HCC-2998 colon is 122%; in the assay on KM12 colon, 103%; in the assay with MDA-MB-468 breast it was 102%.

For `COc1ccc2[nH]c(O)c(N=Nc3nc(-c4ccc(C#N)cc4)cs3)c2c1`, the growth in the assay on T-47D breast was 54.7%; in the assay on BT-549 breast, 63.2%; in the assay with MDA-MB-435 melanoma, 67.3%; in the assay on SW-620 colon it was 63.3%; in the assay with MCF7 breast it was 69.8%; in the assay on HCT-116 colon, 31.8%. Further, the growth in the assay on HCC-2998 colon was 90.8%; with KM12 colon, 78.4%; with MDA-MB-468 breast it was 77.5%.

For the molecule `COc1ccc2[nH]c(=O)c(CSc3ccccc3Nc3nccc(-c4ccc(Cl)cc4)n3)cc2c1`, the growth with T-47D breast is 38%; in the assay with BT-549 breast it was 31.6%; in the assay with MDA-MB-435 melanoma it was 28.3%; with SW-620 colon, 50.3%; in the assay on MCF7 breast, 7.48% (active); in the assay on HCT-116 colon, 11.9%. The growth with HCC-2998 colon was 37.6%; in the assay on KM12 colon, 31.9%; in the assay with MDA-MB-468 breast it was 17.3%.

As for `O=C(Cn1c(-c2ccccc2)nc2ccccc21)N=Nc1c(O)[nH]c2ccc(Cl)cc12`, the growth in the assay on T-47D breast is -29.8% (active); with BT-549 breast, -53% (active); in the assay with MDA-MB-435 melanoma, 2.53% (active); with SW-620 colon it was 23%; in the assay on MCF7 breast it was 9.49% (active); with HCT-116 colon, -23.7% (active). The figures for the growth in the assay on HCC-2998 colon, in the assay on KM12 colon and in the assay with MDA-MB-468 breast were 19.5%, 32.2% and -18.9% (active), respectively.

Take `Cn1cc(-c2cc(N)n3nc(-c4c[nH]c5ccccc45)cc3n2)c2cc(Cl)ccc21`: the growth in the assay with T-47D breast was -77.5% (active); with BT-549 breast, -3.57% (active); in the assay on MDA-MB-435 melanoma, -51.7% (active); in the assay on SW-620 colon, -84.9% (active); with MCF7 breast, -70.3% (active); in the assay on HCT-116 colon it was -73.4% (active). For the same molecule, the growth with HCC-2998 colon was -80% (active); in the assay on KM12 colon, -70.5% (active); with MDA-MB-468 breast it was -83.2% (active).

Regarding `CN(C)CCOc1ccc(C(=O)C2[C@H](c3ccc(Cl)cc3)[C@@H](c3ccccc3)NC23C(=O)Nc2ccc(Cl)cc23)cc1` (stereo partly specified), the growth was -81.7% (active) in the assay on T-47D breast; -97.6% (active) in the assay on BT-549 breast; -96.2% (active) with MDA-MB-435 melanoma; -87.2% (active) in the assay with SW-620 colon; -81.5% (active) in the assay on MCF7 breast; -91% (active) in the assay with HCT-116 colon. Besides, the growth with HCC-2998 colon is -91.8% (active); in the assay on KM12 colon it was -67.1% (active); in the assay on MDA-MB-468 breast, -92.3% (active).

On to `CCc1ccc(SC2c3cc(OC)ccc3Oc3nc(N)c(C#N)c(N)c32)cc1` (stereo unspecified), for which the growth in the assay with T-47D breast is -52% (active); in the assay with BT-549 breast, -67.8% (active); in the assay on MDA-MB-435 melanoma, -22.1% (active); with SW-620 colon, -42.9% (active); in the assay on MCF7 breast, -45.4% (active); with HCT-116 colon, -96% (active). Further, the growth is -48.3% (active) in the assay on HCC-2998 colon, -17.7% (active) with KM12 colon and -78.8% (active) in the assay on MDA-MB-468 breast.

As for `Cc1nn(-c2ccccc2)c2nc(C)n(C(=O)N/N=C/c3ccccc3)c(=O)c12`, the growth was 90.6% in the assay on T-47D breast; 101% with BT-549 breast; 102% in the assay on MDA-MB-435 melanoma; 101% with SW-620 colon; 92.9% in the assay on MCF7 breast; 102% with HCT-116 colon. In addition, the growth in the assay on HCC-2998 colon is 100%; in the assay with KM12 colon, 99.4%; in the assay on MDA-MB-468 breast, 115%.

Take `Cc1cc(Cl)ccc1NC(=O)Nc1ccc(-c2ccc3c(c2)NC(=O)/C3=C\c2ccc[nH]2)cc1`: the growth in the assay with T-47D breast was 26.4%; in the assay on BT-549 breast, 79.1%; with MDA-MB-435 melanoma it was 98.6%; in the assay with SW-620 colon, 89.3%; with MCF7 breast, 18.7%; in the assay with HCT-116 colon, 108%. Further, the growth in the assay with HCC-2998 colon was 118%; in the assay on KM12 colon, 25.8%; in the assay on MDA-MB-468 breast, -2.85% (active).

In the case of `COc1c(B(O)O)cc(F)cc1-c1nc2ccc3[nH]ncc3c2c2c1COCC2`, the growth with T-47D breast is 62.6%; in the assay with BT-549 breast it was -7.9% (active); with MDA-MB-435 melanoma, 87.1%; in the assay on SW-620 colon it was 34.3%; in the assay with MCF7 breast it was 44.7%; in the assay on HCT-116 colon, 19.8%. The growth is 80.3% with HCC-2998 colon, 70.2% in the assay on KM12 colon and 41.9% in the assay with MDA-MB-468 breast.

On to `CN(C)c1nc(NCCNS(=O)(=O)c2ccc(C(=O)/C=C/c3ccc(F)cc3)cc2)nc(N2CCOCC2)n1`, for which the growth with T-47D breast was 35.4%; with BT-549 breast, -24.8% (active); in the assay with MDA-MB-435 melanoma, 3.15% (active); in the assay with SW-620 colon, -48.6% (active); with MCF7 breast, 17.8%; with HCT-116 colon, -96% (active). For the same molecule, the growth with HCC-2998 colon was -96.5% (active); in the assay on KM12 colon it was -42.5% (active); in the assay with MDA-MB-468 breast, -36.6% (active).

`Cc1ccc(C(=O)Nc2cc(-c3ccccc3)cc(C(F)(F)F)c2)cc1C#Cc1cnc2cccnn12`: the growth in the assay with T-47D breast is 42.3%; in the assay with BT-549 breast, 139%; with MDA-MB-435 melanoma, 45.3%; with SW-620 colon, 66.7%; in the assay with MCF7 breast, 39.9%; in the assay with HCT-116 colon it was 32.2%. The growth in the assay on HCC-2998 colon was 85.3%; with KM12 colon, 41.9%; in the assay with MDA-MB-468 breast, 62.9%.
